Compounds without any hit were thinned out: in the full panel of roughly 83,000, 20% have a hit.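 Treatment: one concentration, 48 hours, 96-well format. Scoring: percent growth, with anything below 10 considered active.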 Active and inactive are the calls of the source.
The compounds below were run on MDA-MB-468 breast (assay: NCI-60 one-dose screen, 48 h (100 = growth as untreated, 0 = no growth, -100 = all killed)). Conditions: 10 µM unless noted.
For CCCCCCOc1ccc(C2(Cl)c3ccccc3N(C)c3ccccc32)cc1, the growth was 50.3% (inactive).
Clc1ccc(N2N=C(c3cccc(Nc4ccncc4)c3)CC2c2ccc(Br)cc2)cc1 (stereo not given) was tested, and the growth was -27.1% (active).
In the case of CCCCCCCCn1ccc2cc(NC(=O)Cn3cc(CN4CCCCC4)nn3)ccc21, the growth is reported as -14.6% (active).
CCOC(=O)C/C(=N\Nc1cc(=O)[nH]c2ccc(OC)cc12)C(=O)OCC was tested, and the growth was 89.1% (inactive).
With CCn1nc(C#Cc2c(C)ccc3c(Nc4ccc(Cl)cc4)nccc23)c2c(N)ncnc21 the growth was 27.1% (inactive).
In the case of C=C1C(=O)O[C@H]2[C@H]1CC/C(CNC(=O)c1cccc3ccccc13)=C\CC[C@@]1(C)O[C@@H]21, the growth is reported as 33.8% (inactive).
In the case of CO[C@H]1C[C@@H]2CC[C@@H](C)[C@@](O)(O2)C(=O)C(=O)N2CCCC[C@H]2C(=O)O[C@H]([C@H](C)C[C@@H]2CC[C@@H](OCCO)[C@H](OC)C2)CC(=O)[C@H](C)/C=C(\C)[C@@H](O)[C@H](OC)C(=O)[C@H](C)C[C@H](C)\C=C/C=C/C=C/1C, the growth is reported as 26.9% (inactive).
In the case of O=C(O)c1ccc(-n2cc(CNc3ccc(Oc4ccccc4)cc3)c(-c3ccccc3)n2)cc1, the growth is reported as 99.8% (inactive).
With C/C(=N/NC(N)=S)c1sc(Nc2cccc(Cl)c2)nc1C the growth was 47.3% (inactive).
For Cc1ccc(CSc2nc(-c3ccc(Cl)cc3)c(C#N)c(N3CCNCC3)n2)cc1, the growth was 81.5% (inactive).
For Cc1ccccc1COc1ccc(-c2ccnn2-c2ccc(Cl)cc2)cc1, the growth was 41.1% (inactive).
For COc1cc(F)c(/C=C/c2cc(/C=C/c3cc(OC)c(OC)cc3F)n(-c3cc(F)cc(F)c3)n2)cc1OC, the growth was -37.6% (active).
With CCOC(=O)/C=C1\S/C(=N\Nc2cc(=O)[nH]c3ccccc23)N(c2ccccc2)C1=O the growth was 105% (inactive).
In the case of CN1CCN(Cc2ccc(NC(=O)c3cncc(C#Cc4cnc5ccc(N6CCOCC6)nn45)c3)cc2C(F)(F)F)CC1, the growth is reported as -70.8% (active).
COc1ccc(NC(=O)CSc2nnc(-c3ccc4nc(-c5ccccc5)[nH]c4c3)o2)cc1 was tested, and the growth was 95.5% (inactive).
COc1cccc2cc(N(C)c3nc(C)nc4c3CCC4)ccc12 was tested, and the growth was 18% (inactive).
In the case of Cc1nn(-c2ccccc2)c(-n2ccnc2)c1/C=N/Nc1nc(-c2ccc(Cl)c(Cl)c2)cs1, the growth is reported as -8.71% (active).
In the case of COc1cc2c(c(OC)c1OC)CCC(c1cccc(C(=O)Nc3ccccc3Br)c1)O2 (stereo not given), the growth is reported as 85.2% (inactive).
In the case of CCCCCCCCCCCC1N=C(N)N=C(N)N1c1cccc(Br)c1 (stereo not given), the growth is reported as -92.7% (active).
For Oc1ccc(N=Nc2ccc(N=Nc3ccccc3)cc2)cc1, the growth was 83.1% (inactive).
For CNC(=S)Sc1ccc([N+](=O)[O-])cc1[N+](=O)[O-], the growth was 35.6% (inactive).
With CCO/C=N/C1=C(C#N)C(c2ccc(OC)cc2)c2c(c3ccccc3n(C)c2=O)O1 (stereo not given) the growth was 105% (inactive).
With CCC1CCCCN1C(=S)N/N=C(\C)c1ccccn1 (stereo not given) the growth was -2.96% (active).
For Cc1nc(Sc2nc3ccc([N+](=O)[O-])cc3s2)sc1C, the growth was 6.67% (active).
In the case of CC(=O)c1cc2c(N)c(C(=O)Nc3cncc4ccccc34)sc2nc1C, the growth is reported as 97% (inactive).
CCCCN(CCCC)CC(O)c1ccc(OCc2ccccc2)c2ccccc12 (stereo not given) was tested, and the growth was 114% (inactive).
For COC(=O)c1c2c(c(C)[n+]([O-])c1C)C(=O)C(NCc1ccc(Br)cc1)=CC2=O, the growth was -16.6% (active).
For CC1(COc2ccc3c(c2)ncn3-c2ccc3cccc(N4CCC(N)CC4)c3n2)COC1, the growth was -20.6% (active).
O=CN1N=C(c2cccc(Nc3ccncc3)c2)CC1c1ccc2c(c1)OCO2 (stereo not given) was tested, and the growth was 88.7% (inactive).
In the case of COc1cc2nccc(Oc3ccc(NC(=O)C4(C(=O)Nc5ccc(F)cc5)CC4)cc3)c2cc1O, the growth is reported as 86.4% (inactive).
CCc1onc(-c2ccc(OC)cc2)c1-c1ccccc1OCCN(CC)CC was tested, and the growth was 80% (inactive).
In the case of COc1ccc(C2=NNC(c3cc(Cc4ccc(O)c(C5CC(c6ccc(OC)cc6)=NN5)c4)ccc3O)C2)cc1 (stereo not given), the growth is reported as 65% (inactive).
With CCCCCCC1(C)NCCO1 (stereo not given) the growth was 103% (inactive).
With CC1(C)CC(=O)C2=C(C1)Nc1cc3c(cc1C2c1ccc(F)cc1)OCO3 (stereo not given) the growth was 71.4% (inactive).
C=C1C(=O)O[C@H]2[C@H]1CC/C(COC(=O)N1CCC[C@H]1C(=O)Nc1ccc(OC)c(C(N)=O)c1O)=C\CC[C@@]1(C)O[C@@H]21 was tested, and the growth was -4.47% (active).
For CCOC(=O)CCCC(=O)OCC, the growth was 116% (inactive).
With Cc1ccc(N(C(=O)CCc2c[nH]c3ccccc23)[C@H](C(=O)Nc2ccc(Cl)cc2)c2cccc([N+](=O)[O-])c2)cc1 the growth was 91.3% (inactive).
For COC(=O)CCC/C=C\C[C@H]1C=CC(=O)/C1=C/C[C@@H](O)CCc1cccc(C(F)(F)F)c1, the growth was -14.5% (active).
With O=C(O)c1cccc2c1-c1ccc(Cl)cc1C2 the growth was 108% (inactive).
COc1cc(-c2nc(Nc3nc4ccccc4s3)[nH]c(=O)c2C#N)cc(OC)c1O was tested, and the growth was 105% (inactive).

From PubChem BioAssay (NCI)
